This passage reports outcome and AC50 results from PubChem BioAssay (EPA / NIEHS).

Records with an inconclusive call do not appear. Active and inactive are the calls of the source. How the source made its calls, unless noted: active means hit-call score of the fitted dose curve at least 0.9, where 1 is the maximum; inconclusive means response in the unintended direction; inactive means score below 0.9.

Chain of human Peroxisome Proliferator-activated Receptor delta (PPARd), PPARD (gene 5467) (Q03181 whole entry, looked up): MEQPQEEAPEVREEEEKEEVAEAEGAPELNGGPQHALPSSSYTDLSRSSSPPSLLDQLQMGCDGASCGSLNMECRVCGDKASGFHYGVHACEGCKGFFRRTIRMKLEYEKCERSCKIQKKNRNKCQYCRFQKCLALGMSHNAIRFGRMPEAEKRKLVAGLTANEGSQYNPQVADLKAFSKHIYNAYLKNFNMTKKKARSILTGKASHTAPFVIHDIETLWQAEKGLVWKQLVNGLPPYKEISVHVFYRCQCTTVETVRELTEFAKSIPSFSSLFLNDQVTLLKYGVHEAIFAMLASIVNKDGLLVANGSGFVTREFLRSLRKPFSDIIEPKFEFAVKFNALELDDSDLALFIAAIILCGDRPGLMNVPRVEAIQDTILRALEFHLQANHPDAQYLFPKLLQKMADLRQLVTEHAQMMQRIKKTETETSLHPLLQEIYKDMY
Chain of human Peroxisome Proliferator-activated Receptor alpha (PPARa), PPARA (gene 5465) (Q07869 whole entry, looked up): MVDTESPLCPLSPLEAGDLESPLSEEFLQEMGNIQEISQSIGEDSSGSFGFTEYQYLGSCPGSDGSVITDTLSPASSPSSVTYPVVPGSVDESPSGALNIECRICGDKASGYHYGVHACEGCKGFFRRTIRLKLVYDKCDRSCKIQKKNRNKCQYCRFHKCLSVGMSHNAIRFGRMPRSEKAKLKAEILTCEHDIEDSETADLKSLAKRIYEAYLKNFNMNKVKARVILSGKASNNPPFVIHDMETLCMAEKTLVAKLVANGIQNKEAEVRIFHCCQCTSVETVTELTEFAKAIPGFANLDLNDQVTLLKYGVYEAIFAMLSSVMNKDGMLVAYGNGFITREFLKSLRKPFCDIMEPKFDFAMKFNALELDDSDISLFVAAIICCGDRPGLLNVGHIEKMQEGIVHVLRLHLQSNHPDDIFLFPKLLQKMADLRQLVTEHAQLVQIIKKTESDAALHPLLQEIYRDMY

One assay has as its target human Peroxisome Proliferator-activated Receptor alpha (PPARa), PPARA (gene 5465) (UniProt Q07869). The experiment in a line: ATG_PPARa_TRANS: Attagene TRANS-FACTORIAL HepG2 Assay for human Peroxisome Proliferator-activated Receptor alpha (PPARa) (AID 2283001).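 On AC50: potency for gain of reporter signal over DMSO so agonist or activator.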
Settings: not given
The gist of the method:
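Measures transcriptional activity of an exogenous chimeric PPARa-Gal4 protein in transiently transfected HepG2 cells after 24 h dosing. Reporter mRNA quantified via RT-PCR and capillary electrophoresis; DMSO served as negative control.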
With `CCCCC(CC)COC(=O)/C=C\C(=O)OCC(CC)CCCC` (stereo not drawn), the call was inactive.
For `NCCNCCN`, the call was inactive.
On the same count and under the same terms, to `NCCCN1CCOCC1` belongs “inactive”; to `O=C(Cl)c1cccc(C(=O)Cl)c1`, “inactive”.
For `O=S(=O)(O)c1cccc2c(S(=O)(=O)O)cccc12`, the compound was called inactive.
On the same count and under the same terms, next, `Cc1ccc2n[nH]nc2c1`: “inactive”.
On to `C=CC(=O)OCC(O)COc1ccccc1` (stereo not drawn), for which the AC50 is 17.3 µM (active).
For `O=C(O)c1cccc(C(F)(F)F)c1`, the compound was called inactive.
Same read-out and setting: next, `CCCCCOC(=O)CCC`: “inactive”; `O=C[C@H](O)[C@H](O)[C@H](O)CO`: “inactive”.
Take `O=C1CCCCCCCCCCOCCCCO1`: the half-maximal activity concentration (AC50) was 40 µM (active).
With `CC1CCC(C(C)CS)CC1S` (stereo not drawn), the AC50 is 53.7 µM (active).
For the compound `Cc1ccc(Nc2ccc(O)c3c2C(=O)c2ccccc2C3=O)cc1`, the outcome was inactive.
For the compound `Cc1ccc2sc3cccc(C)c3c2c1`, the compound was classed as inactive.
For the compound `O=C(OCc1ccccc1)C(=O)OCc1ccccc1`, the compound was classed as inactive.
Same read-out and setting: to `C=C(C)C(=O)O[C@H]1C[C@@H]2CC[C@@]1(C)C2(C)C` belongs “inactive”; to `CCCCCC(CO)CCC` (stereo not drawn), “inactive”.
Same read-out and setting: to `OCCOCCOCCOCCO` belongs “inactive”.
On to `CCn1c2ccccc2c2cc(N)ccc21`, for which the compound was called inactive.
For `O=C1CCCCCCCCCCCCCCO1`, the AC50 was 100 µM (active).
As to `Cc1ccc(C(=O)c2cc(O)c(O)c([N+](=O)[O-])c2)cc1`, the compound was called inactive.
As for `N#Cc1ccccc1`, the call was inactive.
The same measure, in the same setting: to `c1ccc2c(c1)c1cccc3ccc4cccc2c4c31` belongs “inactive”.
Consider `CCCCCCCCCCCCCOS(=O)(=O)O`, for which the half-maximal activity concentration (AC50) was 3.35 µM (active).
For the compound `C#C[C@]1(O)CC[C@H]2[C@@H]3CCC4=Cc5oncc5C[C@]4(C)[C@H]3CC[C@@]21C`, the AC50 was 176 µM (active).
Regarding `CC1(C)C(=O)N(Br)C(=O)N1Cl`, the outcome was inactive.
Take `CC1(C)CCC(C)(C)c2cc(C(=O)Nc3ccc(C(=O)O)cc3)ccc21`: the outcome was inactive.
On the same count and under the same terms, to `CCCCCCCCCCCCCCCC(=O)OC[C@H](O)[C@H]1OC(=O)C(O)=C1O` belongs “inactive”; to `C[C@H]1C[C@@H]2[C@H]([C@@H](O)C[C@@]3(C)[C@H]2CC[C@]3(O)C(=O)CO)[C@@]2(C)C=CC(=O)C=C12`, “inactive”.
Turning to `O=C(O)CN(CCN(CC(=O)O)CC(=O)O)CCN(CC(=O)O)CC(=O)O`, the compound was called inactive.
For the compound `Nc1ccc(S(=O)(=O)O)c(N)c1`, the call was inactive.
On the same count and under the same terms, next, `CCCCCCCCC`: “inactive”; `O=c1cc(-c2ccccc2)oc2cc(O)cc(O)c12`: “inactive”.
For `O=Cc1ccc(Cl)c([N+](=O)[O-])c1`, the outcome was inactive.
Still for that read-out and setting: to `CC(C)(COC(=O)c1ccccc1)COC(=O)c1ccccc1` belongs “inactive”.
On the same count and under the same terms, to `CCCCOCCOCCSC#N` belongs “inactive”; to `Nc1cc([N+](=O)[O-])ccc1O`, “inactive”.

Another assay has as its target human Peroxisome Proliferator-activated Receptor delta (PPARd), PPARD (gene 5467) (UniProt Q03181). The assay can be described thus: ATG_PPARd_TRANS: Attagene TRANS-FACTORIAL HepG2 Assay for human Peroxisome Proliferator-activated Receptor delta (PPARd) (AID 2283002).
Settings: not given
The gist of the method:
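Read-out: reporter mRNA induction, quantified by fluorescent RT-PCR products resolved by capillary electrophoresis. Human HepG2 liver cells carried transiently transfected Gal4-UAS reporter constructs with chimeric NR-Gal4 fusions. Cells were dosed for 24 h; DMSO served as baseline.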
As to `CCCCC(CC)COC(=O)/C=C\C(=O)OCC(CC)CCCC` (stereo not drawn), the compound was called inactive.
On the same count and under the same terms, to `NCCNCCN` belongs “inactive”.
Still for that read-out and setting: to `NCCCN1CCOCC1` belongs “inactive”; to `O=S(=O)(O)c1cccc2c(S(=O)(=O)O)cccc12`, “inactive”.
Still for that read-out and setting: to `Cc1ccc2n[nH]nc2c1` belongs “inactive”.
As to `C=CC(=O)OCC(O)COc1ccccc1` (stereo not drawn), the compound was classed as inactive.
Still for that read-out and setting: next, `CCCCCOC(=O)CCC`: “inactive”.
Same read-out and setting: next, `O=C[C@H](O)[C@H](O)[C@H](O)CO`: “inactive”; `O=C1CCCCCCCCCCOCCCCO1`: “inactive”; `CC1CCC(C(C)CS)CC1S` (stereo not drawn): “inactive”.
Consider `Cc1ccc(Nc2ccc(O)c3c2C(=O)c2ccccc2C3=O)cc1`, for which the result was inactive.
With `Cc1ccc2sc3cccc(C)c3c2c1`, the outcome was inactive.
On the same count and under the same terms, next, `O=C(OCc1ccccc1)C(=O)OCc1ccccc1`: “inactive”; `C=C(C)C(=O)O[C@H]1C[C@@H]2CC[C@@]1(C)C2(C)C`: “inactive”; `CCCCCC(CO)CCC` (stereo not drawn): “inactive”.
On the same count and under the same terms, next, `CCn1c2ccccc2c2cc(N)ccc21`: “inactive”.
As to `O=C1CCCCCCCCCCCCCCO1`, the AC50 was 179 µM (active).
As to `Cc1ccc(C(=O)c2cc(O)c(O)c([N+](=O)[O-])c2)cc1`, the call was inactive.
The same measure, in the same setting: next, `N#Cc1ccccc1`: “inactive”.
Regarding `c1ccc2c(c1)c1cccc3ccc4cccc2c4c31`, the result was inactive.
Same read-out and setting: next, `CCCCCCCCCCCCCOS(=O)(=O)O`: “inactive”.
In the case of `C#C[C@]1(O)CC[C@H]2[C@@H]3CCC4=Cc5oncc5C[C@]4(C)[C@H]3CC[C@@]21C`, the call was inactive.
Still for that read-out and setting: to `CC1(C)C(=O)N(Br)C(=O)N1Cl` belongs “inactive”.
Consider `CC1(C)CCC(C)(C)c2cc(C(=O)Nc3ccc(C(=O)O)cc3)ccc21`, for which the call was inactive.
As to `CCCCCCCCCCCCCCCC(=O)OC[C@H](O)[C@H]1OC(=O)C(O)=C1O`, the call was inactive.
Regarding `C[C@H]1C[C@@H]2[C@H]([C@@H](O)C[C@@]3(C)[C@H]2CC[C@]3(O)C(=O)CO)[C@@]2(C)C=CC(=O)C=C12`, the outcome was inactive.
Turning to `O=C(O)CN(CCN(CC(=O)O)CC(=O)O)CCN(CC(=O)O)CC(=O)O`, the compound was called inactive.
Same read-out and setting: next, `CCCCCCCCC`: “inactive”.
Same read-out and setting: to `O=c1cc(-c2ccccc2)oc2cc(O)cc(O)c12` belongs “inactive”; to `O=Cc1ccc(Cl)c([N+](=O)[O-])c1`, “inactive”; to `CC(C)(COC(=O)c1ccccc1)COC(=O)c1ccccc1`, “inactive”.
Still for that read-out and setting: to `CCCCOCCOCCSC#N` belongs “inactive”.
For the compound `Nc1cc([N+](=O)[O-])ccc1O`, the compound was classed as inactive.

Read-out in another assay: Intercellular Adhesion Molecule 1 (ICAM1), ICAM1 (gene 3383)
The assay can be described thus: BSK_3C_ICAM1: BioMAP Diversity Plus: 3C Assay for Intercellular Adhesion Molecule 1 (ICAM1) Biomarker Activity (AID 2283003; active means hit-call score of the fitted dose curve at least 0.9, where 1 is the maximum; inactive means score below 0.9). As to conditions: primary human endothelial cells (HUVEC); actives raise or lower the signal. The gist of the method: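 Primary human umbilical vein endothelial cells in the BioMAP 3C system were exposed to chemicals for 24 h, then ICAM-1 was quantified by ELISA. Activity was fitted bidirectionally against the DMSO negative control baseline.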
`CCCCC(CC)COC(=O)/C=C\C(=O)OCC(CC)CCCC` (stereo not drawn): the result was inactive.
Still for that read-out and setting: next, `NCCNCCN`: “inactive”.
As to `Cc1ccc2n[nH]nc2c1`, the result was inactive.
On to `CC1CCC(C(C)CS)CC1S` (stereo not drawn), for which the concentration at half-maximal activity (AC50) is 27.4 µM (active).
Take `Cc1ccc(Nc2ccc(O)c3c2C(=O)c2ccccc2C3=O)cc1`: the result was inactive.
On to `C=C(C)C(=O)O[C@H]1C[C@@H]2CC[C@@]1(C)C2(C)C`, for which the half-maximal activity concentration (AC50) was 28.8 µM (active).
Turning to `CCn1c2ccccc2c2cc(N)ccc21`, the result was inactive.
Consider `O=C1CCCCCCCCCCCCCCO1`, for which the AC50 is 28.6 µM (active).
For the compound `c1ccc2c(c1)c1cccc3ccc4cccc2c4c31`, the result was inactive.
For `C#C[C@]1(O)CC[C@H]2[C@@H]3CCC4=Cc5oncc5C[C@]4(C)[C@H]3CC[C@@]21C`, the result was inactive.
Consider `C[C@H]1C[C@@H]2[C@H]([C@@H](O)C[C@@]3(C)[C@H]2CC[C@]3(O)C(=O)CO)[C@@]2(C)C=CC(=O)C=C12`, for which the result was inactive.
Still for that read-out and setting: to `CC(C)(COC(=O)c1ccccc1)COC(=O)c1ccccc1` belongs “inactive”; to `Nc1cc([N+](=O)[O-])ccc1O`, “inactive”.
